Screens as filed in PubChem BioAssay.
An excerpt weighted towards active compounds, which were near 7.8% of everything screened.
Vaccinia mCherry – inhibitors of vaccinia virus infection (mCherry reporter signal) | Vaccinia virus mCherry reporter infection, fluorescence | Potency, µM (series often up to 36.5 µM), actives largely listed as inhibitors | 310,000 compounds, 0.63% hits; calls by dose curve; tested in A549 cells; note: nearly all actives have a fitted effect of over 35% in size
Marburg entry inh – inhibitors of Marburg virus binding or cell entry; 300,000 compounds, 1.8% hits; Potency, µM (series often up to 37.8 µM), usual class: inhibitors; Marburg virus pseudotyped entry inhibition, cell reporter; calls by dose curve; tested in HEK293 cells
HCMV inh – inhibitors of human cytomegalovirus; AID 1259415; 410,000 compounds, 4.5% hits; activity change, negative = inhibition, % at 57.5 µM; HFF cells, HCMV-luciferase reporter, 72 h; stronger effect = lower value; in the data active = activity change below about -60%; inconclusive = no clear call, values can overlap the other calls; inactive = above about -39%
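Two compound doses tested in HFFs infected with HCMV-luciferase, MOI 1 PFU/cell, 72 h at 37C. Lysate luminescence read with OneGlo; data normalized against buffer-only and 10uM Salinomycin inhibitor controls.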
HCV inhibitor – inhibitors of hepatitis C virus infection; Huh7.5.1 HCVcc-Cre infection, luciferase reporter, 44 h; 340,000 compounds, 3.4% hits; AID 651820; Potency, µM (titrated, usually from 41.8 µM), most hits filed as inhibitors; active = well fitted inhibition curve with a large enough effect; inconclusive = small, poorly fitted or top-dose-only effect, or another doubt; inactive = no such curve, though single readings can be large or run the other way
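1,000 cells/well; 4 h culture; + compound; + HCVcc-Cre (~0.5 moi); 44 h; luciferase substrate, RT 15 min; read 15 sec.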
VACV Venus inh – inhibitors of vaccinia virus (Venus reporter). Vaccinia virus Venus reporter expression, fluorescence. AID 720580. Potency, µM (highest dose often 36.5 µM), usual class: inhibitors. 330,000 compounds, 0.46% hits; calls by dose curve; tested in A549 cells; note: nearly all actives have a fitted effect of over 30% in size
Lassa entry inh – inhibitors of Lassa virus binding or cell entry; Lassa virus pseudotype entry inhibition, cell reporter; 300,000 compounds, 1.2% hits; Potency, µM (highest dose often 37.9 µM), hits mostly inhibitors; calls by dose curve; tested in HEK293 cells; note: nearly all actives have a fitted effect of over 50% in size
Hits are given with their value; i = inactive; ? = inconclusive; nt = not tested or not shown; ! = not active in a repeat; [ ] = another dose, or the depositor's remark.

SMILES	Vaccinia mCherry	Marburg entry inh	HCMV inh	HCV inhibitor	VACV Venus inh	Lassa entry inh
COc1cccc(N(CC(=O)NC2CCCC2)C(=O)CCC(=O)Nc2cc(C)on2)c1	i	i	i	i	i	i
O=C(OC1Cc2c(O)cc(O)cc2OC1c1cc(O)c(O)c(O)c1-c1c(C2Oc3cc(O)cc(O)c3CC2OC(=O)c2cc(O)c(O)c(O)c2)cc(O)c(O)c1O)c1cc(O)c(O)c(O)c1 (stereo not given)	i	nt	nt	nt	i	nt
CCc1ccc(NC(=O)C(=O)NCCc2csc(-c3cccc(F)c3)n2)cc1	i	nt	i	nt	i	i
Cc1nc2nc(NC(=O)C(C)C)[nH]n2c(=O)c1Cc1ccccc1	i	i	i	nt	i	?
Cn1nnnc1Sc1ncnc2scc(-c3ccc(-c4ccccc4)cc3)c12	nt	nt	-97.2	nt	nt	nt
CCCc1cc(=O)oc2c(C)c(O[C@@H]3O[C@H](CO)[C@@H](O)[C@H](O)[C@H]3O)ccc12	i	i	-66	?	i	i
COCC(=O)Nc1cc(C(=O)N2CCCC(C(C)=O)C2)cc2nc(-c3ccccc3)n(C)c12 (stereo not given)	i	nt	nt	nt	i	nt
O=C(c1cccc(S(=O)(=O)N2CCCCC2)c1)N1CCc2ccccc21	i	?	-72	?	i	i
C#Cc1cccc(C(=O)N(Cc2cccnc2)CC2CCCN(C3CCCCC3)C2)c1 (stereo not given)	i	nt	-63	nt	i	nt
Cc1c(NC(=S)N/N=C/C=C/c2ccccc2)c(=O)n(-c2ccccc2)n1C	i	i	i	i	i	i
O=C(Nc1ccc(N2CCOCC2)cc1)c1cc2c(s1)CCCC2	i	?	?	3.98µM	i	i
Cc1cccc(-c2nc(C#N)c(N3CCCCCC3)o2)c1	i	i	i	25.1µM	i	i
O=C(CCCN1C(=O)c2cccc3cccc(c23)C1=O)N1CCN(c2ccc(F)cc2)CC1	i	?	i	11.2µM	i	?
COc1cc(OC)cc(-c2cc3ncccc3cn2)c1	i	nt	i	11µM	i	nt
COc1ccc2[nH]c(CCc3nc4c(OC)c(OC)ccc4[nH]3)nc2c1OC	i	nt	nt	nt	i	nt
OC(CN1CC=C(/C=C/c2ccc(Br)cc2)CC1)c1ccccc1 (stereo not given)	?	11µM	i	?	i	i
COc1ccc(NC(=O)COCC(=O)Nc2ccc(C)cc2)cc1	nt	nt	i	i	nt	nt
CCc1ccc(Nc2n[n+](-c3ccccc3)c(-c3cccc(C)c3)s2)cc1	i	nt	i	32µM	i	nt
CCCn1c(CNc2ccc(Br)cc2)nc2ccccc21	11µM	nt	?	?	?	nt
COc1cc(/C=N/Nc2ccccn2)cc(OC)c1O	i	?	i	?	i	7.9µM
CNC(=S)N/N=C/c1ccc2c(c1)OCCO2	nt	i	i	i	nt	i
CN(CC(=O)N1CCCCCC1)S(=O)(=O)c1cccc2cccnc12	i	nt	i	i	i	nt
C[C@H](NC(=O)CSc1nc2c(cc1C#N)CN(C)CC2)c1ccccc1	nt	i	nt	nt	nt	nt
CC1CCCCN1c1ncnc(N)c1[N+](=O)[O-] (stereo not given)	i	i	-77	i	i	nt
COc1ccccc1Nc1nc(N)nc(CN2CCN(Cc3ccccc3)CC2)n1	nt	?	i	i	nt	i
SMILES	Vaccinia mCherry	Marburg entry inh	HCMV inh	HCV inhibitor	VACV Venus inh	Lassa entry inh
COc1ccc(NC(=O)c2c(C)noc2-c2snnc2C)cc1	i	10µM	i	i	i	?
Cc1ccc(OCCOC(=O)Nc2ccccc2)cc1	i	i	-62	i	i	i
COc1ccccc1NC(=O)C1CCCN(c2ncnc3onc(-c4ccc(F)cc4)c23)C1 (stereo not given)	i	nt	i	nt	i	i
Cc1ccc(Nc2nc(N)nc(CSc3nc4ccccc4s3)n2)cc1	?	?	-91!	?	?	?
COc1cc(OC)cc(-c2c(-c3cccs3)c3cc(-c4ccc5cc[nH]c5c4)ccc3n2C)c1	?	nt	i	4.47µM	i	nt
Cc1cc(C)nc(-c2cccc3c2OC(CNC(=O)c2ccc(Cn4nc(C)cc4C)cc2)C3)n1 (stereo not given)	i	nt	nt	nt	i	nt
COc1ccc(NC(=O)c2ccc(S(=O)(=O)N(C)c3ccccc3)cc2)cn1	nt	nt	-61.6	?	nt	nt
C[C@H](CO)N1C[C@H](C)[C@@H](CN(C)Cc2ccccc2)Oc2c(NC(=O)Cc3ccccc3)cccc2C1=O	i	nt	i	?	?	nt
N=C1S/C(=C\c2cccc3ccccc23)C(=O)N1c1ccc(F)cc1	i	?	-71	?	i	8.9µM
Cc1cccc(C)c1NC(=O)Cn1c(=O)n(CCC(=O)NCc2ccc3c(c2)OCO3)c(=O)c2sccc21	i	i	i	nt	i	i
O=C(CSc1ccc2ccccc2n1)N/N=C/c1ccc(O)cc1	nt	nt	i	i	nt	nt
CCCOc1ccc(/C=C/C(=O)NC2CCCCC2)cc1OC	i	i	i	?	i	i
CCOc1ccc2oc(C(=O)OCC(=O)N3C(C)CCCC3C)c(C)c2c1 (stereo not given)	nt	nt	i	12.6µM	nt	nt
CN(c1ccc(C(=O)N/N=C/c2cccc([N+](=O)[O-])c2)cc1)S(=O)(=O)c1ccccc1	i	?	i	12.6µM	i	?
Cc1ccccc1C1=NC(C)(CC(=O)Nc2ccc(F)cc2F)ON1C (stereo not given)	nt	nt	i	nt	nt	nt
C/C(CCC(=O)OC[C@H]1O[C@H](C#Cc2ccccc2)C=C[C@@H]1Oc1ccc(C)cc1)=N\OC[C@@H](O)COCc1ccco1	nt	i	nt	nt	nt	nt
Cc1cc(NCc2ccccn2)nc2ccccc12	i	i	i	i	i	i
Cc1cc(C(=O)Nc2cccc(-c3ccc(N4CCOCC4)nn3)c2)ccc1[N+](=O)[O-]	?	?	i	10µM	i	?
CN(Cc1cccc2cnccc12)C(=O)c1cc(COc2ccc(F)cc2Cl)on1	i	i	i	10µM	i	?
CCC(=O)N/C(=N/c1nc(C)cc(C)n1)Nc1ccccc1	i	i	?	i	i	i
Cc1ccc2c(c1)c1c(n2C)C(=O)CCC1	i	i	i	4µM	i	i
CN1C(=O)C(C2(O)C(=O)Nc3ccccc32)c2ccccc21 (stereo not given)	nt	nt	i	nt	nt	nt
CCOc1cccc(CC(=O)N2CCc3c([nH]c4ccccc34)C2c2ccc(Cl)cc2)c1OCC (stereo not given)	i	nt	i	nt	i	?
COc1ccccc1CCc1nnc(CCC(=O)NC(C)Cc2ccsc2)o1 (stereo not given)	1.1µM	?	i	i	1.8µM	nt
Cc1cc(=O)oc2cc(OCc3cn(CC(=O)c4ccc(O)cc4)nn3)ccc12	nt	nt	nt	nt	nt	i
SMILES	Vaccinia mCherry	Marburg entry inh	HCMV inh	HCV inhibitor	VACV Venus inh	Lassa entry inh
NS(=O)(=O)c1ccc(N/N=C/c2ccccc2C(=O)O)c([N+](=O)[O-])c1	i	i	i	i	i	i
CN(C(=O)CCCN1C(=O)c2cccc3cccc(c23)C1=O)c1ccccc1	i	i	-61.6	?	i	i
S=C(NNc1ccnc2cc(Cl)ccc12)Nc1ccc(Cl)cc1Cl	nt	nt	i	5.62µM	nt	nt
CC1=C2C3OC(=O)C(C)C3CCC2(C)C=C(Cl)C1=O (stereo not given)	i	nt	i	nt	i	nt
CCN(CC(=O)Nc1ccc(OC)cc1)C(=O)c1cc(S(=O)(=O)N(C)C)ccc1N1CCCC1	i	i	i	11µM	i	i
COC(=O)C1CCN(Cc2ccc3c(c2)CN(C(=O)c2ncc(C)[nH]2)CCO3)CC1	i	nt	nt	nt	i	nt
